Measured values reported in PubChem BioAssay (NCI).
Compounds without any hit were thinned out: in the full panel of roughly 83,000, 20% have a hit.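 Each cell line was grown in a 96-well plate and treated with one concentration of compound for 48 hours. Values below 10 were considered active.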 Calls of active or inactive are those of the source.

Experiments:
Experiment in all cases: NCI-60 one-dose screen, 48 h (100 = growth as untreated, 0 = no growth, -100 = all killed)
Settings in all cases: 10 µM unless noted
[1] = test system: HCT-15 colon
[2] = test system: HT29 colon
[3] = test system: SNB-75 CNS
[4] = test system: SNB-19 CNS
[5] = test system: U251 CNS
[6] = test system: SK-MEL-5 melanoma
[7] = test system: UACC-62 melanoma
[8] = test system: LOX IMVI melanoma
[9] = test system: SK-MEL-28 melanoma
[10] = test system: SK-MEL-2 melanoma
[11] = test system: EKVX NSCLC
[12] = test system: SN12C renal
[13] = test system: UO-31 renal
[14] = test system: TK-10 renal
[15] = test system: ACHN renal
[16] = test system: CAKI-1 renal
[17] = test system: A498 renal
[18] = test system: CCRF-CEM leukemia
[19] = test system: MOLT-4 leukemia

Measured: growth

CCOP(=O)(CCN1CCN(CCCCCOc2cc3c(cc2OC)C(=O)N2CCC[C@H]2C=N3)CC1)OCC
inactive: [1] 104% | [2] 80.4% | [3] 65.5% | [4] 91.5% | [5] 30.1% | [6] 83.9% | [7] 94.6% | [8] 22% | [9] 120% | [10] 33.6% | [11] 98.2% | [12] 79% | [13] 28.3% | [14] 148% | [15] 99.9% | [16] 57.3% | [17] 89.2% | [18] 11% | [19] 19.9%

CC1CCc2c(sc(NC(=O)CSc3nnc4ccccn34)c2C(N)=O)C1 (stereo unspecified)
inactive: [1] 106% | [2] 117% | [3] 104% | [4] 115% | [5] 108% | [6] 99.3% | [7] 101% | [8] 90.5% | [9] 137% | [10] 48.4% | [11] 150% | [12] 102% | [13] 110% | [14] 179% | [15] 96.7% | [16] 95.7% | [17] 133% | [18] 101% | [19] 108%

O=C(c1ccccc1)C(Cl)C(Cl)c1ccccc1 (stereo unspecified)
active: [1] -7.84% | [7] 0.557% | [8] -64.9% | [12] -13.9% | [13] -50.5% | [14] -8.89% | [15] -71.5% | [18] 5.75%
inactive: [2] 20.4% | [3] 70.7% | [4] 92% | [5] 78% | [6] 88.8% | [9] 67.3% | [10] 96.3% | [11] 79% | [16] 38% | [19] 25.9%
